A selection: hits, their analogues and other compounds. The true share with any hit is near 11%.
HP1b binding inh – inhibitors of HP1-beta chromodomain binding to methylated histone tails; 390,000 tested, 0.56% active; P83916; AlphaScreen HP1-beta / biotin-H3K9me3 peptide binding; Potency, µM (doses to about 114 µM), inactives show at the highest dose activity change, negative = inhibition, most hits filed as inhibitors; note: nearly all actives have a fitted effect of over 70% in size
Target sequence (P83916 whole entry, looked up): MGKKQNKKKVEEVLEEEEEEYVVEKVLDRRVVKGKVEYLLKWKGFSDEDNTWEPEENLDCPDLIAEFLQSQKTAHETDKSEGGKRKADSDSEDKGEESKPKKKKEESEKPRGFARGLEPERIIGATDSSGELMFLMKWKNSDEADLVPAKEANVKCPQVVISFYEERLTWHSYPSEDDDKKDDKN
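HP1-beta protein (50 nM final) preincubated 30 min at room temperature with biotinylated H3(1-18)K9me3 peptide (50 nM) in PBS pH 7.4, 0.01% Tween-20, then compound added for 30 min. AlphaScreen streptavidin donor/nickel chelate acceptor beads (10 ug/mL final), 30 min dark, luminescence read.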
JMJD2A Tudor – JMJD2A Tudor domain (human) inhibition; O75164; AlphaScreen JMJD2A-Tudor / H3K4me3 peptide binding; Potency, µM (top dose mostly 114 µM), for inactives: at the highest dose activity change, negative = inhibition, usual class: inhibitors; 390,000 tested, 4.4% active; AID 504339; note: % is set by controls: 0 for no effect and ±100 for the full control effect; nearly all actives have a fitted effect of over 50% in size
G9a inh – inhibitors of human histone lysine methyltransferase G9a. G9a H3K9 monomethylation, AlphaScreen, 2 h. Potency, µM (top dose mostly 102 µM), inactives show top-dose activity, negative = inhibition, actives largely listed as inhibitors. 350,000 tested, 8.8% active; note: % is set by controls: 0 for no effect and ±100 for the full control effect; nearly all actives have a fitted effect of over 75% in size
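Quantitative HTS format: methyltransferase activity on a biotin-tagged H3K9 peptide is measured by AlphaScreen, using a rabbit anti-monomethyl-H3K9 antibody with streptavidin donor and anti-IgG acceptor beads. Final levels are 20 nM enzyme, 500 nM peptide, 20 uM SAM; 2 h RT.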
VDR inh – blocks the human vitamin D receptor; P11473; VDR-SRC2-3 peptide fluorescence polarization, 2 h; Potency, µM, for the others: max response, negative = inhibition, actives largely listed as inhibitors; 400,000 tested, 0.93% active; AID 504847; note: % is set by controls: 0 for no effect and ±100 for the full control effect
Target sequence (P11473 whole entry, looked up): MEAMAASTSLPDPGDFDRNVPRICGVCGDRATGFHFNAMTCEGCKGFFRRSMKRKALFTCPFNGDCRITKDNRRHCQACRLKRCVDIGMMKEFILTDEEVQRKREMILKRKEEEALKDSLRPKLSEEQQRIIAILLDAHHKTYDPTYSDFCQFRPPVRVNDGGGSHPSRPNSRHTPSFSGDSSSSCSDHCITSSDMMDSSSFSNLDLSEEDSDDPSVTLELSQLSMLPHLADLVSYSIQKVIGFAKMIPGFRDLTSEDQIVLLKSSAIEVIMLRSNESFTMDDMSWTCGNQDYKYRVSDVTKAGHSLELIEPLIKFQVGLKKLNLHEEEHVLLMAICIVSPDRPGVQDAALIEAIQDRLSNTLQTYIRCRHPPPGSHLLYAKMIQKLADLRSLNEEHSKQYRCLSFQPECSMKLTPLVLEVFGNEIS
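Signal is fluorescence polarization, reporting how far test compounds block the interaction of VDR with the SRC2-3 coregulator peptide after a 2 h room-temperature incubation.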
PLK1 PBD inh – blocks phosphopeptide binding to human PLK1 polo-box domain | P53350 | 360,000 tested, 2.8% active | Plk1 PBD binding of FITC phosphopeptide, fluorescence polarization | Potency, µM, for the others: max response, negative = inhibition, hits mostly inhibitors; note: series mostly up to about 57 µM; % is set by controls: 0 for no effect and ±100 for the full control effect; nearly all actives have a fitted effect of over 65% in size
BAZ2B inh – BAZ2B (human) inhibition | Q9UIF8 | AlphaScreen BAZ2B-H3K14Ac peptide displacement | Potency, µM (titrated, usually from 114 µM), without a hit: at the highest dose activity change, negative = inhibition, usual class: inhibitors | 360,000 tested, 4.4% active; note: % is set by controls: 0 for no effect and ±100 for the full control effect; nearly all actives have a fitted effect of over 60% in size
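Complex of BAZ2B and biotin-H3K14Ac (50 nM apiece) forms over 30 min at RT, then faces library compounds up to 110 uM for another 30 min; AlphaScreen beads added, 20 min dark incubation, luminescence read.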
* = called active by the depositor; u = inconclusive; x = not tested or not shown; [ ] = dose if it differs, or a comment. Calls come from the whole dose curve; as a rule, active = well fitted curve in the direction sought with a large enough effect; inconclusive = small, poorly fitted or top-dose-only effect, or another doubt; inactive = no such curve, though single readings can be large; an effect the other way counts as inactive or inconclusive. Potency is the fitted concentration of half-maximal effect.

SMILES	HP1b binding inh	JMJD2A Tudor	G9a inh	VDR inh	PLK1 PBD inh	BAZ2B inh
O=[N+]([O-])c1cccc(-c2ccc(/C=N/n3c(-c4ccccc4)n[nH]c3=S)o2)c1	1%	-10%	u	-8%	-3%	-5%
CCc1cc2c(cc3c(=O)n(CC(=O)NCCc4ccccc4)ncn32)s1	3%	-21%	-5%[59 µM]	10%	x	1%
O=C(CCS(=O)(=O)c1ccc(Br)cc1)NCc1ccc(F)cc1	131%	82%	u	u	-19%	40µM*
CN(CCC#N)CC(=O)Nc1ccc(S(N)(=O)=O)cc1	36%	-3%[11.4 µM]	-20%	2%	-19%	-8%
COC(=O)c1ccc(NC(=S)Nc2ccc(O)cc2)cc1	24%	-8%	50µM*	4%	u	-5%
Cc1ccc(C(=O)NCCc2c[nH]c3ccccc23)c(C)c1	-8%	-26%	-44%	-25%	-8%	50µM*
C[C@@H]1CN([C@H](C)CO)S(=O)(=O)c2ccc(C#CC3CCCC3)cc2O[C@H]1CN(C)C(=O)Cc1ccccc1	x	x	x	x	-1%	x
COc1ccc(-c2ccc(OC)c(C3C4C=CCC(C)C4C(=O)N3Cc3ccccc3)c2)cc1 (stereo unspecified)	20%	-28%	x	-7%	x	x
CCN1C(=O)C(=Cc2cccc(OC)c2Oc2ccc([N+](=O)[O-])cc2[N+](=O)[O-])SC1=S	u	u	45µM*	-17%	-11%	25µM*
N#C/C(=C\c1ccc(N2CCOCC2)o1)C(=O)NCCc1ccccc1	21%	-32%	32µM*	-2%	92%	-27%
O=C(NCCc1c[nH]c2ccccc12)Nc1ccccc1C(F)(F)F	-2%	u	-32%[59 µM]	13%	x	-24%
COc1cccc(S(=O)(=O)N2CCN(C(=O)c3ccco3)CC2)c1	48%	-3%	u	4%	2%	u
CCCOc1cccc(C2c3c(oc4cc(C)c(C)cc4c3=O)C(=O)N2CCCN2CCOCC2)c1 (stereo unspecified)	11%	-28%	-21%[59 µM]	-9%	x	-25%
O=C(Nc1ccc(N2CCOCC2)cc1)C1=NN(c2ccccc2)C(=O)CC1	8%	-19%	45µM*	12%	-3%	-34%
CCCCNCCOCCOc1ccc(C)cc1[N+](=O)[O-]	u	2.8µM*	18µM*	-2%	0%	u
O=C1CS/C(=N/N=C/c2ccncc2)N1	17%	u	x	-1%	-8%	-6%
O=c1c2oc3ccccc3c2ncn1Cc1ccc(Br)cc1	15%	-5%	-35%[59 µM]	0%	x	-20%
Cc1ccc(N(CC(=O)NCc2ccc(OC(C)C)cc2)S(=O)(=O)N(C)C)cc1	23%	3%	8%[59 µM]	5%	x	6%
CCOCCCNC(=O)C1CCN(c2nc3ccc(Cl)cc3[nH]2)CC1	31%[57 µM]	6%	-24%[59 µM]	5%	x	5%
CCCCNc1nc2c(c(=O)n(Cc3ccc(Cl)cc3)c(=O)n2C)n1C	-4%	u	-4%[59 µM]	0%	x	u
COc1ccc(C2C3=C(CC(C)(C)CC3=O)Oc3ncn(Cc4ccco4)c(=N)c32)cc1 (stereo unspecified)	24%	u	u	-6%	-5%	50µM*
O=C(NCc1n[nH]c(=S)n1-c1ccc(Br)cc1)c1cccs1	2%	25µM*	10µM*	-14%	u	-16%
O=C(Nc1ccc(Cl)cc1)[C@@H]1[C@@H]2C(=O)N(c3ccc(Cl)cc3)C(=O)[C@@H]2[C@H]2C=CC=NN21	-26%	u	u	u	24µM*	-39%
O=C(O)c1ccccc1C(=O)NNc1ccc(F)cc1F	22%	-24%	50µM*	-9%	-14%	-12%
COCCCNCCCOc1ccc(C(C)(C)c2ccccc2)cc1	u	6.3µM*	2.8µM*	-10%	-3%	45µM*
SMILES	HP1b binding inh	JMJD2A Tudor	G9a inh	VDR inh	PLK1 PBD inh	BAZ2B inh
Cc1ccc(NC(=O)CSc2ncccc2C(=O)Oc2cccc([N+](=O)[O-])c2)cc1Cl	23%	-26%	50µM*	0%	-2%	-8%
O=C(NCCc1nc2ccccc2[nH]1)/C(=C/c1ccc(F)cc1)NC(=O)c1ccco1	29%	-6%	20%	-8%	-7%	-3%
CC(C)c1cc(-c2n[nH]c(=S)n2Cc2ccccc2)cs1	0%	-27%	u	-2%	-12%	-12%
O=C(Nc1ccc2oc(-c3cccnc3)nc2c1)c1ccc(Br)o1	12%	-13%	20µM*	22%	-16%	-8%
O=c1c(-c2ccccc2)[n+]([O-])c2ccccc2n1O	-5%	u	u	1%	-6%	u
O=C(CCCN1C(=O)/C(=C/c2ccco2)SC1=S)Nc1ccccc1C(=O)O	-17%	89µM*	x	-2%	u	40µM*
CC[C@H](C)[C@H](NC(=O)[C@H](Cc1ccc(O)cc1)NC(=O)[C@H](Cc1cnc[nH]1)NC(=O)[C@H](CCCNC(=N)N)NC(=O)[C@H](CC(C)C)NC(=O)[C@H](C)NC(=O)[C@H](CO)NC(=O)[C@H](Cc1ccc(O)cc1)NC(=O)[C@H](Cc1ccc(O)cc1)NC(=O)[C@H](CCCNC(=N)N)NC(=O)[C@H](C)NC(=O)[C@H](CCSC)NC(=O)[C@H](CC(=O)O)NC(=O)[C@H](CCC(=O)O)NC(=O)[C@H](C)NC(=O)[C@@H]1CCCN1)C(=O)N[C@@H](CC(N)=O)C(=O)N[C@@H](CC(C)C)C(=O)N[C@H](C(=O)N[C@H](C(=O)N[C@@H](CCCNC(=N)N)C(=O)N[C@@H](CCC(N)=O)C(=O)N[C@@H](CCCNC(=N)N)C(=O)N[C@@H](Cc1ccc(O)cc1)C(N)=O)[C@@H](C)O)[C@@H](C)CC	x	x	x	3%	x	x
COc1cc(Nc2nc3ccccc3nc2NS(=O)(=O)c2ccc([N+](=O)[O-])cc2)cc(OC)c1OC	-25%	u	x	-12%	-12%	7.9µM*
CCN(CCNCC(O)COc1ccccc1C(C)C)c1cccc(C)c1 (stereo unspecified)	u	0.79µM*	10µM*	10%	-3%	28µM*
COc1cc(S(=O)(=O)N(Cc2ccco2)C2CCCC2)ccc1-n1cnnn1	42%	-34%	32µM*	0%	-6%	2%
CCN(CC)C(=O)c1cccc2nc3ccccc3nc12	-7%	79µM*	0%	-13%	u	-2%
O=C(CSc1nccn1C1CCCC1)Nc1cccc(F)c1	9%	-29%	-16%[59 µM]	19%	x	79µM*
CCSc1nc2sc3c(c2c(=O)n1CC)CCC3	81%	8%	41%[59 µM]	-13%	-12%	-35%
CCOCc1nnc(NC(=O)c2c(OC)cccc2OC)s1	27%	-25%	u	-5%	u	-26%
CN(C)c1ccc(C(=O)/C=C/c2ccco2)cc1	-50%	-30%	13µM*	-1%	-15%	50µM*
Cc1cccc2sc(N(CCN(C)C)C(=O)c3cc(Cl)sc3Cl)nc12	-13%	u	45µM*	u	0%	u
CC(C)c1cc(C(=O)NNC(=S)NCc2ccco2)c(O)c(C(C)C)c1	-31%	-36%	u	-3%	-11%	-33%
O=C(COC(=O)C1c2ccccc2Oc2ccccc21)NC1CCS(=O)(=O)C1 (stereo unspecified)	0%	-82%[57.1 µM]	-13%[0.0925 µM]	u	12µM*	-7%
COc1cccc(NC(=O)CSc2nc3ccccc3c(=O)n2CCCC(=O)NCC2CCCO2)c1 (stereo unspecified)	25%	6%	x	-7%	5%	-3%
Cc1ccc(S(=O)(=O)Nc2c(Cl)c(Cl)c(O)c3ccccc23)cc1	x	x	1.3µM*	x	x	45µM*

High-throughput results from PubChem BioAssay.
